From PubChem
ROC1-CUL1 inh: blocks human RBX1-Cullin-1 di-ubiquitin formation. AID 1347404. 0.6% of 140,000 active. inhibition, % at 10 µM. in vitro K48 di-Ub FRET, acceptor:donor ratio, 45 min. P62877+Q13616; in the data active = inhibition above about 25%
Target sequence (P62877 whole entry, looked up): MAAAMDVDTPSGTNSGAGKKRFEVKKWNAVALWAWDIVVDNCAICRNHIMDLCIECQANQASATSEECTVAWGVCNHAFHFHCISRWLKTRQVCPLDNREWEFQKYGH
Target sequence (Q13616 whole entry, looked up): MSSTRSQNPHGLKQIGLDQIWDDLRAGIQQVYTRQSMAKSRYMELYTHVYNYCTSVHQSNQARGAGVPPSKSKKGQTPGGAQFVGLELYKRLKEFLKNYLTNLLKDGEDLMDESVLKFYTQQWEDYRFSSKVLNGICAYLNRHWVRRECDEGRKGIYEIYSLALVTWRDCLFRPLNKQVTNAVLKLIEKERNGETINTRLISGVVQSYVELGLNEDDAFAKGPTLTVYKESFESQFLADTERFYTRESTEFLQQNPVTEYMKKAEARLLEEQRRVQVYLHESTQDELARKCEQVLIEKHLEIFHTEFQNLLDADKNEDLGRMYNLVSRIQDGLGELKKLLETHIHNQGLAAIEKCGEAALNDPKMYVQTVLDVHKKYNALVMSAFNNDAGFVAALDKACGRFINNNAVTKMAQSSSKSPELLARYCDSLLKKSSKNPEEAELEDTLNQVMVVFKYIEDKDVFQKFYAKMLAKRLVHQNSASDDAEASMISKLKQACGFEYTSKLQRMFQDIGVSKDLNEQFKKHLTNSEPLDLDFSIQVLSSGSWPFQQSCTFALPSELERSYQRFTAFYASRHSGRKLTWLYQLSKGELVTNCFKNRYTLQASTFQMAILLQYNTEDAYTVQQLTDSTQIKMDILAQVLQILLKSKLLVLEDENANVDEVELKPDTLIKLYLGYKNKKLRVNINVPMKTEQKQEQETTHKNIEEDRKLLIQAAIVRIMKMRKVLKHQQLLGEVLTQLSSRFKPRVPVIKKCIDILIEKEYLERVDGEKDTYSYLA
Each line names hits and unclear results; the compound was inactive in the other large screens. The sample as a whole holds a higher share of hits than the screen did.

CN1OC2C3CC(C4ON(C)C(c5ccccc5)C34)C2C1c1ccccc1 (configuration not stated)	none
CC(O)(O)COC(=O)C1CCC(=O)N1 (configuration not stated)	none
CC(C)c1ccc2c(c1)NC(c1ccncc1)=NC(c1cccs1)=N2	none
O=C1NC(=S)N(c2ccc(Br)cc2)C(=O)/C1=C/c1cccn1-c1ccccc1	none
CC(C)(Oc1ccc(C2CCCCC2)cc1)C(=O)O	ROC1-CUL1 inh 66
O=C(c1ccccc1)N1c2ccccc2N=C(c2cccc([N+](=O)[O-])c2)CC1c1ccccc1 (configuration not stated)	none
CC1=NN(c2cc(S(=O)(=O)O)cc(C(=O)O)c2O)C(=O)C1	ROC1-CUL1 inh 69
O=C1CC(O)(C(F)(F)F)Oc2c1ccc1ccccc21 (configuration not stated)	none
CCOC(=O)c1c(C)sc(-c2c(-c3cc(C)ccc3C)[nH]c3c2c(=O)n(C)c(=O)n3C)c1O	none
COc1cc(/C=C2\C(=O)N(c3ccc(S(N)(=O)=O)cc3)N=C2C)cc(Br)c1OCC(C)C	none
CC1=Nc2nc(SCc3ccccc3)nn2C(c2cccc(Br)c2)C1C(N)=O (configuration not stated)	none
O=C1c2ccccc2C(=O)C1(O)O	ROC1-CUL1 inh 46
O=C(c1coc(COc2cccc3cnccc23)n1)N1CCCC1	none
CCCC1=NN(c2ccccc2)C(=O)C1C1c2ccccc2Oc2c1c(CCC)nn2-c1ccccc1 (configuration not stated)	none
Cc1cc(/C=C2\C(=O)NC(=S)N(c3ccc(Cl)cc3)C2=O)c(C)n1-c1sc2c(c1C(=O)Nc1ccccc1)CCCC2	ROC1-CUL1 inh 41.2
O=C(NC1=NN(c2c(Cl)cc(Cl)cc2Cl)C(=O)/C1=C/c1ccc(O)cc1)c1cccc([N+](=O)[O-])c1	ROC1-CUL1 inh 60
CC1(C)Oc2ccccc2C(=O)C1Br (configuration not stated)	none
CC(C)(C)c1ccc(N)c([N+](=O)[O-])c1	none
CCSc1nnc(NC(=O)C(C)C)s1	none
CCC(C(=O)NCCc1ccc(SC)cc1)n1nc(C)c2sc3ccccc3c2c1=O (configuration not stated)	none
O=C1NN(c2ccc(Cl)c(Cl)c2)C(=O)/C1=C/c1cc2c(cc1[N+](=O)[O-])OCO2	ROC1-CUL1 inh 64
COCc1cc(C)nc(N2CCN(c3ccccc3)CC2)c1C#N	none
CC1=NN(c2ccccc2)C(=O)C1C(=O)c1ccc(Cl)cc1 (configuration not stated)	none
CCC(C)Oc1ccc(/C=C2\C(=O)N(c3ccccc3)N=C2C)cc1Br (configuration not stated)	none
CCN=C1CC=CC=C(C(=O)/C=C/c2ccc(Br)cc2)C1=O	ROC1-CUL1 inh 86
O=C(CN1CCc2ccccc21)NC1CCCCCC1	none
CCCN(CCC)Nc1ccc(CN2OCC(C)(C)C2=O)c(Cl)c1	none
COc1ccc(C(=O)Nc2ccccc2-c2nc(-c3ccc(OC)cc3)no2)cc1	none
O=C(COc1cc(Cl)ccc1Cl)N1CCN(c2ncccn2)CC1	none
O=C1C(Sc2ncn[nH]2)=CC(=NS(=O)(=O)c2ccc(Cl)cc2)c2ccccc21	ROC1-CUL1 inh 90
O=C(Nc1ccccc1)OCc1ccc(-c2ccc(Cl)cc2)o1	none
CC(=O)NC1C(=O)N(c2ccccc2)N=C1C (configuration not stated)	none
CCc1ccc(C(=O)N2CCN(S(=O)(=O)c3ccccc3)CC2)cc1	none
CCOC(=O)c1c(NC(=O)CSc2nnc(C)s2)sc2c1CCCC2	none
COc1ccc(-c2nc3n(n2)C(c2ccccc2)C(C(=O)Nc2cccnc2)C(C)=N3)cc1 (configuration not stated)	none
Cc1ccc(N2C(=O)/C(=C/c3ccc(Br)cc3)C(=O)N(c3ccccc3)C2=S)cc1	none
CN1C(=O)/C(=C/c2cccn2C(C)(C)C)C(=O)NC1=S	ROC1-CUL1 inh 87
COc1ccc(/C=N/NC(=O)c2ccoc2C)cc1CN1CCOCC1	none
Cc1ccccc1-n1c(SCc2cccc3ccccc23)nc2sc3c(c2c1=O)CCC3	none
Cc1ccc(NC(=O)CSc2nnc(Cc3ccccc3)o2)cc1C	none
Cc1ccc(Nc2nc(Cl)nc(N3CCOCC3)n2)cc1Cl	none
O=C1NC(=S)S/C1=C/c1c(Cl)cc(Cl)c(O)c1Cl	ROC1-CUL1 inh 28
CCN=C1CC=CC=C(C(=O)/C=C/c2cc(OC)ccc2OC)C1=O	none
O=C(NCCc1ccccn1)c1coc(COc2cccc(F)c2F)n1	none
COc1cc(C(C2C(=O)Oc3ccc(C)cc3C2=O)C2C(=O)Oc3ccc(C)cc3C2=O)cc(OC)c1OC (configuration not stated)	none
CC1=NN(c2ccccc2)C(=O)C1c1ccccc1 (configuration not stated)	none
Cc1ccc(-c2cc3nn(-c4ccccc4)c(N)c3c(=O)o2)cc1	none
CCOC(=O)c1c(NC(=O)c2c(F)cccc2F)sc(C)c1-c1cccc(Cl)c1	none
COc1ccc(C(=O)Nc2ccc3c(c2)CCCN3S(=O)(=O)c2ccc(C)cc2)c(OC)c1	none
CC1(Nc2ccccc2)C(=O)c2ccccc2C1=O	none
COCc1noc(Cn2ncc(N3CCc4ccccc4C3)cc2=O)n1	none
CCOc1ccc(NC(=O)Cn2cc(C(=O)c3ccc(OCC)cc3)c(=O)c3cc4c(cc32)OCCO4)cc1	none
COC(=O)c1c(C)sc(-c2c(-c3ccc(OC)c(F)c3)[nH]c3c2c(=O)n(C)c(=O)n3C)c1O	none
CCN=C1CC=CC=C(C(=O)/C=C/c2ccc3c(c2)OCO3)C1=O	none
N#C/C(=C\C=C(/Cl)c1ccccc1)C(N)=O	ROC1-CUL1 inh 38
O=C(CCSc1nnnn1-c1ccccc1)Nc1cccc2ccccc12	none
CCN(CC)c1ccc(/C=C2\N=C(c3ccccc3)OC2=O)cc1	ROC1-CUL1 inh 31.7
COc1ccc(-c2nc3c(c(SCC(=O)Nc4ccccc4OC)n2)Cc2cccc(C)c2O3)cc1	none
CCCOc1ccc(CN2C(=O)NC(=O)/C(=C\c3cc(Br)c(OCC(=O)O)c(OC)c3)C2=O)cc1OC	none
CCS(=O)(=O)c1nc2ccccc2n1CCOc1ccc(OC)cc1	none
O=C1NC(=S)N(c2ccccc2)C(=O)/C1=C/c1cccn1-c1ccc(Br)cc1	none
CC1(C)NC(=O)c2ccccc2O1	none
Cc1ccc(-n2c(N/N=C\c3ccc(Cl)cc3)nc3sc4c(c3c2=O)CCCC4)cc1	none
CN=C1S/C(=C\c2ccc(-c3ccc(Cl)cc3C(=O)O)o2)C(=O)N1C	none
CCc1ccc(-c2nc3cc(NC(=O)/C=C\c4ccco4)ccc3o2)cc1	none
N#Cc1ccc(-c2ccc(OCC(=O)Nc3ccc(Cl)cc3Cl)cc2)cc1	none
Cc1c(Cl)cccc1N1C(=O)/C(=C/c2cccn2-c2cccc(C(=O)O)c2)C(=O)NC1=S	ROC1-CUL1 inh 100.5
CCOc1ccccc1C(=O)Nc1cc2c(cc1C)n(C)c(=O)c(=O)n2C	none
COC(=O)c1c(C)sc(-c2c(-c3ccc4c(c3)OCCO4)[nH]c3c2c(=O)[nH]c(=O)n3C)c1O	ROC1-CUL1 inh 27.3
CC1=NN(c2ccc(C(=O)O)cc2)C(=O)/C1=C/c1cc(Br)ccc1OCc1ccccc1	none
COc1cccc2c1OCC(NCCc1ccccn1)C2 (configuration not stated)	none
CCOC(=O)c1c(C)sc(-c2c(-c3cccc(Cl)c3)[nH]c3c2c(=O)n(C)c(=O)n3C)c1O	ROC1-CUL1 inh 45.0
CC(=O)Oc1cccc(/C=C2/C(=O)NN(c3ccc(C)c(C)c3)C2=O)c1	none
Fc1ccccc1COc1ccc(C=Nc2ncn[nH]2)cc1	none
CC(=O)Oc1ccc(OC(C)=O)c2c1C1CCCCC1=C1CCCCC12 (configuration not stated)	none
Cn1c(Cc2ccccc2)nnc1SCC(=O)Nc1ccc(Br)cc1Cl	none
CC(C)(C)C(=O)N1CC2CC1C(=O)NO2 (configuration not stated)	none
O=C1C(=O)N(c2nnc(SCc3ccc(Cl)cc3)s2)C(c2cccs2)C1C(=O)c1cc2ccccc2o1 (configuration not stated)	ROC1-CUL1 inh 45
COc1ccccc1NC(=O)N1CCC(n2cc(-c3ccccc3)nn2)CC1	none
O=C(O)CSc1cccnc1Sc1ccc(Cl)cc1	none
